Compound activity as filed in PubChem.
Most compounds without a hit are left out; they make up all but 1.1% or so of the library.
PrP UTR inh: suppresses PrP 5' UTR mRNA reporter expression; cell-based PrP 5' UTR mRNA reporter, plate reader; inhibition, % (test concentration not listed); 0.35% of 340,000 active; in the data active = inhibition above about 52%; note: 0 = median of the neutral control wells
PfHsp40 rescue: restores yeast growth despite PfHsp40 toxicity; S. cerevisiae expressing PfHsp40, growth rescue, ATP luminescence; growth rescue, % at 12.5 µM; 0.68% of 340,000 active; AID 504582; in the data active = growth rescue above about 28%, passing the limit was not always enough; inconclusive = no clear call, values can overlap the other calls;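 note: yeast W303a lacking pdr1 and pdr3 grown in galactose medium; growth measured after three days at 30 °C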
FadD28 FP inh: M. tuberculosis FadD28 bisubstrate binding inhibition | FadD28 bisubstrate probe binding, fluorescence polarization | inhibition, % at 12.5 µM | 0.22% of 360,000 active | AID 588549; in the data active = inhibition above about 8.5%, passing the limit was not always enough; inconclusive = no clear call, values can overlap the other calls
TcdB inh: inhibitors of Clostridioides difficile toxin B glycohydrolase; 0.24% of 350,000 active; inhibition, % at 9.99 µM; TcdB glycohydrolase enzymatic assay, plate reader; in the data active = inhibition above about 10%
Target sequence (P18177 whole entry, looked up): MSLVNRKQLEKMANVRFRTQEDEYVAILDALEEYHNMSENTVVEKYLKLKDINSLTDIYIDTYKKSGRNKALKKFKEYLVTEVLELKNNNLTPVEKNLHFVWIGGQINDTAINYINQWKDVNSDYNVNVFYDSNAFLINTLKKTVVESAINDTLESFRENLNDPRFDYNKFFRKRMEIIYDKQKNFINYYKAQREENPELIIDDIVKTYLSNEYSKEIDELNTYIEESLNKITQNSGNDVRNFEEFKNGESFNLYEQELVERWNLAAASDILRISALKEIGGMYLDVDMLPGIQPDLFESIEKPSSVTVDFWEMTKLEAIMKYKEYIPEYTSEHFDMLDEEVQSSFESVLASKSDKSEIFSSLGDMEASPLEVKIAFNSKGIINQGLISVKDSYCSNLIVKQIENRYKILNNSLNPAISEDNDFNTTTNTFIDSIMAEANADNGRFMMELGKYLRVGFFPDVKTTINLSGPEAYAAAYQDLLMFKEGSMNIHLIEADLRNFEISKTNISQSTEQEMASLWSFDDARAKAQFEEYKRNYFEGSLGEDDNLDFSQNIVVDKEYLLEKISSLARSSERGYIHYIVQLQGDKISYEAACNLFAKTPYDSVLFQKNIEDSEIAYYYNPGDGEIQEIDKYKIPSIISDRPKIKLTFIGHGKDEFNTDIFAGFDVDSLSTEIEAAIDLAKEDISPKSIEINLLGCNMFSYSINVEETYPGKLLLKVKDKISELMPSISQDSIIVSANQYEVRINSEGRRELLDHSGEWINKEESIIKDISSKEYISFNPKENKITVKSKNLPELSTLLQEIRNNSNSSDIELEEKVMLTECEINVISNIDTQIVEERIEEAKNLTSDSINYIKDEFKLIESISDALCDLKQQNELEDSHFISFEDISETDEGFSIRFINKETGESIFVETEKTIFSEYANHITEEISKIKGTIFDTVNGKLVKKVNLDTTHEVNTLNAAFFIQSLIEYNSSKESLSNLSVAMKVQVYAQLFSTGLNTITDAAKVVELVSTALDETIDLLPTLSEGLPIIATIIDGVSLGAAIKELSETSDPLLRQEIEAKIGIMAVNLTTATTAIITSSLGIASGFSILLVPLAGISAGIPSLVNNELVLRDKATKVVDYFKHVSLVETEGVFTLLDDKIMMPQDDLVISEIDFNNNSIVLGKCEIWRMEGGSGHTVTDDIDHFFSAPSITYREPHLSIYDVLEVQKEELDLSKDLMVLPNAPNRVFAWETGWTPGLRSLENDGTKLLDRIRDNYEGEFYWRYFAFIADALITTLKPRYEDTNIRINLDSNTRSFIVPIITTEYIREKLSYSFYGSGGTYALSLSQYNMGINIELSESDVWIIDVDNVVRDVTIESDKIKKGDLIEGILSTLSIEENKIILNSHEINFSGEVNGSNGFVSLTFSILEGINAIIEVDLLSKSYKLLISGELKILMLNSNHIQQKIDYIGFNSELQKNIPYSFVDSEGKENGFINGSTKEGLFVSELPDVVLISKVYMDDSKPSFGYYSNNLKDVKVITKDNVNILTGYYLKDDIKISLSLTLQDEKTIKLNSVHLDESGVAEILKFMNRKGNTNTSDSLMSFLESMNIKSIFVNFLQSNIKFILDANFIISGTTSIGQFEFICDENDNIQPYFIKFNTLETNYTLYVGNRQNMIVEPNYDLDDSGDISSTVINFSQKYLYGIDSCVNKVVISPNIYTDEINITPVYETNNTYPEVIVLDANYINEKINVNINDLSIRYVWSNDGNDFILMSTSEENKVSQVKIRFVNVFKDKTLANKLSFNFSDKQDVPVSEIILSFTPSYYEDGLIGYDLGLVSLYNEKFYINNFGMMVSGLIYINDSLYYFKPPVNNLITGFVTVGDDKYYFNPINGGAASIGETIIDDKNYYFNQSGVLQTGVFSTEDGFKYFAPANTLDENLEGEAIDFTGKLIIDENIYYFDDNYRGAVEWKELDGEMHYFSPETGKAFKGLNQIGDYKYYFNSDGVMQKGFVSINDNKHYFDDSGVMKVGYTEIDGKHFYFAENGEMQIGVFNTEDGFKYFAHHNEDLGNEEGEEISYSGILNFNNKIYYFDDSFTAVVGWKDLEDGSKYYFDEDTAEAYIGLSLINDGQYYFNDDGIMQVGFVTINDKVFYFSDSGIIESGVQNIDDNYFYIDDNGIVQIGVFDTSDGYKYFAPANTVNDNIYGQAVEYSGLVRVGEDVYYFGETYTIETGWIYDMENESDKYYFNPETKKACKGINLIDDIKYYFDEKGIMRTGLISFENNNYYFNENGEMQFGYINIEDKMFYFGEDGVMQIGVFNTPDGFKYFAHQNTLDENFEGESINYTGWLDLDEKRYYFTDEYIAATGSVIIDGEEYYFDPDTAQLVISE
Mtb BioA inh: inhibitors of Mycobacterium tuberculosis BioA enzyme; inhibition, % at 9.99 µM; purified M. tuberculosis BioA enzyme, plate reader; AID 602481; 0.096% of 360,000 active; in the data active = inhibition above about 40%; inconclusive = no clear call, values can overlap the other calls
Numbers without * were called inactive; u = inconclusive; x = not tested or not shown.

SMILES	PrP UTR inh	PfHsp40 rescue	FadD28 FP inh	TcdB inh	Mtb BioA inh
O=C(C/C=N\O)Nc1ccc(Oc2ccccc2)cc1	-15	46*	-3	2	x
Cc1cc(C(=O)Nc2cccc3c2O[C@@H](CN(C)C(=O)Nc2ccccc2)[C@H](C)CN([C@@H](C)CO)C3=O)n(C)n1	x	x	x	0	0
C[C@H](CO)N1C[C@H](C)[C@H](CN(C)C(=O)c2cccc(F)c2)Oc2ncc(-c3ccncc3)cc2C1=O	x	x	x	0	-1
N#C/C(=C\c1ccncc1)c1nc2ccccc2o1	x	x	0	-1	-2
CC(=O)N(C1=C(Cl)C(=O)c2ccccc2C1=O)C1CCCCC1	-41	147*	0	-3	-1
COc1ccc(NC(=O)Nc2ccc3c(c2)CC(=O)N([C@H](C)CO)C[C@@H](C)[C@H](CN(C)CC2CCCCC2)O3)cc1	x	x	x	0	-2
O=[N+]([O-])c1ccc2[nH]c(O)c(N=NC(=S)Nc3cccnc3)c2c1	-16	41*	-2	0	x
O=C(C[C@H]1CC[C@H]2[C@@H](COC[C@@H](O)CN2C(=O)c2cnccn2)O1)N1CCN(c2ccccc2)CC1	x	x	x	x	-1
CCCCCCCNC(=O)C1(CC2CC(c3cccc(Br)c3)=NO2)CCN(C(=O)CCCCCBr)CC1 (centres undefined)	10	45*	-4	1	1
C/C(=N\NC(=O)c1ccccc1O)C1C(=O)c2ccccc2C1=O	-45	-1	u	x	3
Cc1ccc(S(=O)(=O)Nc2ccc3c(c2)C(=O)N([C@H](C)CO)C[C@H](C)[C@@H](CN(C)C(=O)C2CCCCC2)OCCCC[C@H](C)O3)cc1	x	x	x	1	1
CC(C)(C)C(=O)C(Oc1ccc(Cl)cc1)n1cncn1 (centres undefined)	-22	397*	-2	1	x
CCC(C)(C)n1nnnc1C(c1cccnc1)N1CCN(c2cccc(C(F)(F)F)c2)CC1 (centres undefined)	13	215*	-5	x	3
C=CCNC(=S)N1CCC(Cc2ccccc2)CC1	-7	91*	-2	0	2
O=C(Nc1cccc(F)c1)N1C[C@H]2[C@@H](c3ccccc31)[C@@H](CO)N2C(=O)Cc1ccccn1	x	x	x	-1	0
Cc1cccc(N2CCN(C(=O)C3COc4ccccc4O3)CC2)c1C (centres undefined)	-20	206*	-1	1	x
Cc1cc(C)c2c(c1)NC(C(=O)O)C1CC=CC21 (centres undefined)	-20	1	u	0	-4
O=C(c1cccnc1)N1C[C@H]2[C@@H](c3ccccc31)[C@@H](CO)N2C(=O)C1CC1	x	x	x	x	-3
C/C(=N\NC(=S)NC(C)C)c1ccccc1OC(F)F	-31	-1	-3	1	x
COc1ccc(CN(C)C[C@@H]2OCCCC[C@@H](C)Oc3ccc(NS(C)(=O)=O)cc3C(=O)N([C@H](C)CO)C[C@@H]2C)cc1	x	x	x	2	0
C[C@@H]1CN([C@@H](C)CO)C(=O)Cc2cc(NC(=O)C3CCCCC3)ccc2O[C@@H]1CN(C)Cc1ccc2c(c1)OCO2	x	x	x	0	1
Cc1ccc([N+](=O)[O-])cc1-c1[nH]c(-c2ccc(O)c(O)c2)nc1-c1ccccc1	-8	1	13*	x	-1
COc1ccc(NC(=O)CN2CCN(CC(=O)Nc3ccc(F)cc3)CC2)c(OC)c1	-15	1	0	2	-1
CCC(C)C(Nc1ccc(C(=O)OC)cc1[N+](=O)[O-])C(=O)OC (centres undefined)	-29	-1	-2	x	x
Cc1ccccc1NS(=O)(=O)c1ccc(OCC(=O)N2CCCCC2)cc1	x	0	1	11*	0
SMILES	PrP UTR inh	PfHsp40 rescue	FadD28 FP inh	TcdB inh	Mtb BioA inh
Cc1cc(NC(=S)Nc2ccc(C)c(Cl)c2)n[nH]1	-69	57*	-23	1	x
C#CC[N+](C)(C)CCCCCCCCCC	-12	-1	0	1	-5
O=C(CN1c2ccccc2Sc2ccccc21)NNC(=S)Nc1ccc(Cl)cc1Cl	-25	0	-2	x	x
COc1ccc(NC(=O)Nc2ccc3c(c2)C(=O)N([C@H](C)CO)C[C@H](C)[C@@H](CN(C)C(=O)Nc2ccc(C(F)(F)F)cc2)O3)cc1	-22	0	1	-1	-1
C[C@H](CO)N1C[C@H](C)[C@H](CN(C)Cc2ccc(C(=O)O)cc2)Oc2ccc(NS(=O)(=O)c3ccccc3)cc2C1=O	x	x	x	0	-2
CC(=NNC(=S)Nc1ccccc1Cl)c1ccccn1	27	200*	-3	0	x
CNC[C@@H]1Oc2ncc(C#Cc3cccc(F)c3)cc2C(=O)N([C@H](C)CO)C[C@@H]1C	x	x	x	-1	x
O=C(NCCCNc1ccc(C(F)(F)F)cc1[N+](=O)[O-])c1ccc(Cl)cc1	-22	471*	-5	x	0
C[C@H]1CN([C@@H](C)CO)C(=O)c2cc(NC(=O)C3CC3)ccc2O[C@@H]1CN(C)C(=O)Nc1cccc2ccccc12	x	x	x	1	3
Cc1cc2c(cc1C)CSC(c1c(O)ccc3ccccc13)SC2	-21	160*	-1	x	-1
CCC(=O)NC(c1cccs1)c1cc([N+](=O)[O-])c2cccnc2c1O (centres undefined)	-13	0	2	0	-1
Cc1ccc(CNC(=O)c2ccc3c(=O)[nH]c4c(C(=O)NCC5CCCO5)sc(=S)n4c3c2)cc1 (centres undefined)	-5	-1	60*	2	2
CCOc1ccc(NC(=S)Nc2cc(-c3ccccc3)[nH]n2)cc1	-5	106*	-28	x	3
Fc1ccc(CCNC(=S)Nc2ccc(F)c(Cl)c2)cc1	-42	113*	-10	0	x
Cc1ccc(S(=O)(=O)N(C)C[C@@H]2Oc3c(NC(=O)c4ccc(-c5nccs5)cc4)cccc3C(=O)N([C@H](C)CO)C[C@H]2C)cc1	x	x	x	-2	1
C[C@@H]1CN([C@@H](C)CO)C(=O)c2cc(C#CC3(O)CCCC3)cnc2O[C@@H]1CN(C)S(=O)(=O)c1ccccc1	x	x	x	2	0
COc1ccc(C2=Nn3c(nnc3-c3ccccn3)SC2)cc1OC	17	1	-1	x	4
O=C(Nc1ccc(N2CCOCC2)c(Cl)c1)c1ccc2c(c1)OCCO2	-16	-1	1	21*	-1
COCC(=O)N(C)C[C@@H]1Oc2cc(C3=CCCCC3)ccc2S(=O)(=O)N([C@@H](C)CO)C[C@H]1C	x	x	x	-1	-1
CCOc1cc(/C=N/NC(=O)c2cccnc2)ccc1O	-12	0	0	3	41*
Cn1c(CNc2ccc(Cl)cc2)nnc1SCc1ccccc1	-1	143*	-2	x	x
Cc1csc(-c2cnn(-c3ccccc3)c2NC(=O)c2ccc(C(F)(F)F)cc2)n1	-21	46*	-1	x	x
CC(C)NC(=O)N(C)C[C@@H]1Oc2cc(-c3cncnc3)ccc2S(=O)(=O)N([C@H](C)CO)C[C@H]1C	x	x	x	-1	0
Cc1ccc2c(c1)-c1c(cnn1CC(=O)N(Cc1ccco1)C1CCCCC1)CO2	-25	2	-4	1	-2
CCC(C)c1ccc(NC(=S)NCc2ccccc2OC)cc1 (centres undefined)	-15	84*	2	4	x
SMILES	PrP UTR inh	PfHsp40 rescue	FadD28 FP inh	TcdB inh	Mtb BioA inh
CNC[C@H]1Oc2ncc(C#CCC(C)C)cc2C(=O)N([C@H](C)CO)C[C@H]1C	x	x	x	-2	-2
FC(F)(F)c1cc(Cl)c2nc(-c3ccc(Cl)cc3)c(Cc3ccsc3)n2c1	x	x	x	1	x
COc1ccc(S(=O)(=O)Nc2ccc3c(c2)CC(=O)N([C@H](C)CO)C[C@H](C)[C@H](CN(C)S(=O)(=O)c2ccc(F)cc2)O3)cc1	x	x	x	x	-4
CCOC(=O)/C(=C/c1ccc(OC(=O)c2ccccc2)cc1)C(C)=O	-15	312*	0	x	0
CN(C)c1ccc(/C=C2/SC(=O)N(CCN=C3NS(=O)(=O)c4ccccc43)C2=O)cc1	-48	-2	-4	0	-1
Cc1cc(S(=O)(=O)N2CCN(c3ccccn3)CC2)ccc1F	-23	0	-3	-1	1
